Screens deposited in PubChem by Broad Institute.
The full list was thinned out, with hits kept by preference.
IDE exosite FP: exo-site inhibitors of human IDE, primary screen, biochemical, fluorescence anisotropy, probe displacement | z-score at 20 µM | 6.3% of 17,000 active | purified IDE, FL-6b probe fluorescence polarization; hits give low values | AID 1259349, 2017;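 active = z-score of -3 or lower, meaning strong loss of probe binding signal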;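 also: His-tagged human IDE residues 42-1019 made in E. coli with 30 nM FL-6b probe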
* = called active by the depositor; ! = a repeat was not active.

SMILES	IDE exosite FP
CCC(=O)N1CCCCN2[C@H](CO)[C@H](c3ccc(/C=C/c4ccccc4)cc3)[C@H]2C1	-3.11*
COc1ccc(S(=O)(=O)N(C)C[C@H]2OCCCC[C@H](C)Oc3ccc(NC(=O)Cc4ccccc4)cc3C(=O)N([C@@H](C)CO)C[C@@H]2C)cc1	-0.351
CC(C)NC(=O)N1CCCCN2[C@@H](CO)[C@@H](c3ccc(C#C[C@H](C)O)cc3)[C@@H]2C1	0.296
CCS(=O)(=O)NCC[C@@H]1CC[C@@H](NS(=O)(=O)c2ccccc2C)[C@@H](CO)O1	1.39
CS(=O)(=O)N1CCCCN2[C@H](CO)[C@H](c3ccc(C#Cc4ccccn4)cc3)[C@@H]2C1	1.31
C[C@@H]1CCCCO[C@H](CN(C)S(=O)(=O)c2ccc(F)cc2)[C@@H](C)CN([C@@H](C)CO)C(=O)c2cc(N(C)C)ccc2O1	1.45
COCC(=O)N1CCCCN2[C@@H](CO)[C@H](c3ccc(-c4cccc(C)c4)cc3)[C@@H]2C1	-3.13*
CN(C)C(=O)c1cccc(-c2ccc3n(c2=O)C[C@@H]2[C@@H](CO)[C@H](C(=O)NCC4CC4)N[C@H]32)c1	0.617
COc1ccc2c3c(n(C)c2c1)[C@@H](CO)N(C(=O)C1CCOCC1)CC31CN(C)C1	-0.841
N#C[C@H]1[C@@H](c2ccccc2)[C@H](CO)N1C(=O)Nc1cccc(F)c1	0.00457
C/C=C/c1ccc([C@H]2[C@H](CO)N3C(=O)CN(C(=O)c4ccncc4)C[C@@H]23)cc1	0.781
O=C(c1cccc(F)c1)N1CCCCN2[C@@H](CO)[C@@H](c3ccc(-c4cncnc4)cc3)[C@@H]2C1	0.748
O=C(CN1CCOCC1)N1CCCCN2[C@@H](CO)[C@@H](c3ccc(C#Cc4ccccc4F)cc3)[C@@H]2C1	-4.63*
CCC(=O)N1CCCCN2[C@H](C1)[C@H](c1ccc(C#CCOC)cc1)[C@@H]2CO	1.52
COc1cccc(-c2ccc([C@H]3[C@H](CO)N4CCCCN(CC5CC5)C[C@@H]34)cc2)c1	-0.719
CCC(=O)N1C[C@H](C)[C@H](OC)CN(C)C(=O)c2ccc(NC(=O)CC(F)(F)F)cc2OC[C@@H]1C	0.495
COc1ccc(-c2ccc([C@H]3[C@@H](C#N)N(C(=O)NC(C)C)[C@@H]3CO)cc2)cc1	-1.34
CS(=O)(=O)N1[C@H](CO)[C@H](c2ccccc2)[C@@H]1C#N	1.61
C[C@@H]1CN([C@H](C)CO)C(=O)c2ccccc2-c2ccccc2CO[C@@H]1CN(C)Cc1cccc(C(=O)O)c1	-0.655
O=C1CNC[C@H]2[C@H](c3ccc(C4=CCCCC4)cc3)[C@H](CO)N12	1.12
Cc1ccc(S(=O)(=O)N[C@H]2CC[C@@H](CC(=O)NCc3ccncn3)O[C@@H]2CO)cc1	-0.0347
O=C(C1CCC1)N1CC(=O)N2[C@H](C1)[C@H](c1ccc(-c3ccccc3F)cc1)[C@@H]2CO	-0.866
CCC(=O)N1[C@H](CO)[C@H](c2ccccc2)C12CN(C(=O)c1ccncc1)C2	0.464
Cc1ccc(-c2ccc([C@@H]3[C@@H](CO)N4C(=O)CN(C(=O)Cc5ccccn5)C[C@@H]34)cc2)cc1	-2.59
O=C(C[C@@H]1CC[C@@H]2[C@H](COC[C@H](O)CN2C(=O)c2cccnc2)O1)NCC1CC1	-0.5
SMILES	IDE exosite FP
C[C@H]1CC=CC[C@H](c2cccc(Cl)c2)NC(=O)[C@H](Cc2ccccc2)N(C)C(=O)c2ccccc2O1 (mixture of isomers)	-0.434
CCC(=O)N1CC(=O)N2[C@H](CO)[C@H](c3ccc(-c4cccnc4)cc3)[C@H]2C1	-3.12*
COc1ccc(-c2ccc([C@@H]3[C@@H](CO)N4C(=O)CN(C(=O)C5CCOCC5)C[C@@H]34)cc2)cc1	0.117
COc1cc(CN2[C@@H]3CNC[C@H]2C3c2ccc(-c3ccccc3)cc2)cc(OC)c1 (some centres not stated)	-2.36
Cc1ccc(CN2CC(=O)N3[C@H](CO)[C@@H](c4ccc(Br)cc4)[C@@H]3C2)cc1	-0.501
C[C@H]1CN([C@@H](C)CO)C(=O)c2ccccc2-c2ccccc2CO[C@@H]1CN(C)S(=O)(=O)c1cn(C)cn1	-0.449
CCCC(=O)Nc1ccc2c(c1)OC[C@@H](C)N(S(=O)(=O)c1cn(C)cn1)C[C@H](C)[C@H](OC)CN(C)C2=O	2.27
OC[C@@H]1[C@H](c2ccc(-c3ccccc3)cc2)[C@@H]2CN(Cc3ccccn3)CCCCN12	-3.03*
Cc1cccc(-c2ccc([C@@H]3[C@@H](CO)N4CCCCN(C(=O)c5cccnc5)C[C@H]34)cc2)c1	-4.33*
C/C=C/c1ccc([C@@H]2[C@@H](CO)N3C(=O)CN(C(=O)Cc4cccnc4)C[C@@H]23)cc1	3.19
COc1ccc(NC(=O)N2CCCCN3[C@H](C2)[C@@H](c2ccc(-c4ccccc4C)cc2)[C@@H]3CO)cc1	-4.12*
Cc1cccc(S(=O)(=O)N2CC[C@H]3[C@@H](CO)N(C)c4ccc(Br)cc4[C@H]32)c1	-0.128
O=C(CN1CCOCC1)N1CCCCN2[C@@H](CO)[C@H](c3ccc(C#Cc4ccccc4F)cc3)[C@@H]2C1	-8.97*
CC(C)(O)C#Cc1ccc([C@H]2[C@H]3CN(C(=O)c4cccnc4)CCCCN3[C@H]2CO)cc1	0.85
COc1ccc2c3c(n(C)c2c1)[C@@H](CO)N(S(C)(=O)=O)CC31CCN(Cc2cncnc2)CC1	-1.04
CC(=O)N1CC(=O)N2[C@@H](CO)[C@H](c3ccc(-c4ccncc4)cc3)[C@@H]2C1	-0.302
Cc1cccc(S(=O)(=O)N2CCCCN3[C@H](C2)[C@@H](c2ccc(C#CC(C)C)cc2)[C@@H]3CO)c1	2.11
COCC(=O)NC[C@H]1N[C@H](CO)[C@@H]1c1ccc(-c2ccccc2)cc1	-0.596
CC(C)CN(C[C@@H]1[C@@H](c2ccccc2)[C@H](CO)N1C(=O)C1CCC1)C(=O)C1CC1	5.02
COCC(=O)N1CC2(C1)CN(Cc1cccc(F)c1)[C@H](CO)c1c2c2ccc(OC)cc2n1C	-2.47
COc1ccc(C#Cc2ccc([C@H]3[C@H]4CN(C(=O)C5CCOCC5)CC(=O)N4[C@H]3CO)cc2)cc1	-0.0647
C[C@@H]1CCCCO[C@@H](CN(C)Cc2ccncc2)[C@@H](C)CN([C@@H](C)CO)C(=O)c2cc(NC(=O)Cc3ccccc3)ccc2O1	0.823
COc1ccccc1-c1ccc(C2[C@@H]3CN(S(=O)(=O)c4ccc(F)cc4)C[C@H]2N3)cc1 (some centres not stated)	-3.13*!
COc1ccc(NC(=O)N2C[C@@H](O)COC[C@H]3O[C@@H](CC(=O)N4CCCCC4)CC[C@@H]32)cc1	0.0508
O=C(c1ccccc1F)N1C[C@H]2[C@@H](c3ccccc31)[C@@H](CO)N2C(=O)Nc1ccccc1	-0.74
SMILES	IDE exosite FP
COc1ccc(S(=O)(=O)Nc2cccc3c2O[C@@H](CN(C)CC2CCCCC2)[C@@H](C)CN([C@@H](C)CO)C3=O)cc1	1.86
O=S(=O)(Cc1ccccc1)N1CCCCN2[C@H](CO)[C@@H](c3ccc(-c4ccccc4)cc3)[C@H]2C1	1.65
COc1ccc(-c2ccc([C@H]3[C@@H](CO)N(C(=O)C4CCOCC4)[C@H]3C#N)cc2)cc1	-0.422
CC(C)NC(=O)N1CCCCN2[C@H](C1)[C@H](c1ccc(C#C[C@@H](C)O)cc1)[C@@H]2CO	1.23
CCC(=O)N1CCCCN2[C@@H](CO)[C@H](c3ccc(C#Cc4ccccc4F)cc3)[C@@H]2C1	-3.92*
COCC(=O)NC[C@@H]1N[C@@H](CO)[C@H]1c1ccc(C2=CCCCC2)cc1	1.89
OC[C@H]1[C@H](c2ccc(/C=C/c3ccccc3)cc2)[C@@H]2CN(Cc3ccncc3)CCCCN12	-4.52*
